Inconclusive results are not listed. The source made the active and inactive calls. Unless noted, the call rests on the fitted dose curve; in most records, active means well fitted curve in the direction sought with a large enough effect; inconclusive means small, poorly fitted or top-dose-only effect, or another doubt; inactive means no such curve, though single readings can be large; an effect the other way counts as inactive or inconclusive.
Columns and labels:
[1] = AP1 Signaling Pathway (AID 357; active means well fitted curve in either direction with a large enough effect, not every such curve was filed as active; further: on the % scale 0 is the no-effect control and ±100 the full control effect); conditions: ME-180 AP-1-bla reporter, EGF-induced, beta-lactamase ratio, 5 h; at 17.2 µM (top of the series) unless noted
How it was run: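 Titration-series screen for positive or negative modulators of EC50 EGF-induced signaling in ME-180 cells carrying an AP-1-driven beta-lactamase reporter. After 5 hours at 37 degrees Celsius, CCF4 460nm/530nm emission ratio gave %Activity; AC50 values derived.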

[2] = target: Cytochrome P450 1A2 (Homo sapiens) (UniProt P05177); experiment: p450-cyp1a2 (AID 410; calls by dose curve; further: potency means the concentration at half of the fitted maximal effect;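 on activity change, negative = inhibition: -100% = full effect of reference inhibitor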)
Chain of Cytochrome P450 1A2 (Homo sapiens) (P05177 whole entry, looked up): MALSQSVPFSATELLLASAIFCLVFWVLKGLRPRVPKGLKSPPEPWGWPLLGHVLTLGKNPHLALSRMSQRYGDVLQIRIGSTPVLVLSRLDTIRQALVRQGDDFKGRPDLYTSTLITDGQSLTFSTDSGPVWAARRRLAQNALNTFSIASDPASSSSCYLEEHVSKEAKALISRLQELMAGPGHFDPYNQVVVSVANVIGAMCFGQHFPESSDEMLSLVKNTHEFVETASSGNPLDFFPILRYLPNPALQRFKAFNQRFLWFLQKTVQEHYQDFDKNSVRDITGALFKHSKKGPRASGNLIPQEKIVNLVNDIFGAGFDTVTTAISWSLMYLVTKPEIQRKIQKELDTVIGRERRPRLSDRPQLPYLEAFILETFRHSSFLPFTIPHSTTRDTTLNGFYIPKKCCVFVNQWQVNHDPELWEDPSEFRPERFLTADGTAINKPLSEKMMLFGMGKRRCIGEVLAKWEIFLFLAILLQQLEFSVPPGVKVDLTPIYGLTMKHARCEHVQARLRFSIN
How it was run: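 Luminescent readout of luciferin formed from Luciferin-ME by human CYP1A2; data normalized against complete inhibition by 57 uM furafylline. Enzyme 20nM, substrate 100uM at Km, 100mM KPO4 buffer, 60 min reaction at room temperature.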

[3] = Stat Signaling Pathway (AID 446; active means well fitted curve in either direction with a large enough effect, not every such curve was filed as active;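 further: ME-180 cervical cancer cells given 40 pM IL-6 alongside compound; SIE-controlled beta-lactamase reporter measured as 460/530 nm FRET emission ratio; on the % scale 0 is the no-effect control and ±100 the full control effect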)
How it was run: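 Screening format detects activators and inhibitors alike: ME-180 SIE-bla cells stimulated at 40 pM IL-6 for 5 hrs with compound, then dual-emission beta-lactamase read at 405 nm excitation.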

[4] = target: Glucocorticoid receptor (Homo sapiens) (UniProt P04150); experiment: GR-GFP Redistribution (AID 450;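 active means compounds whose dose series gives a full or clear partial fitted curve of increased nuclear translocation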; further: potency means the concentration at half of the fitted maximal effect); conditions: U2OS GR-GFP nuclear translocation, laser cytometry, 2 h
Chain of Glucocorticoid receptor (Homo sapiens) (P04150 whole entry, looked up, the tested form may be a part): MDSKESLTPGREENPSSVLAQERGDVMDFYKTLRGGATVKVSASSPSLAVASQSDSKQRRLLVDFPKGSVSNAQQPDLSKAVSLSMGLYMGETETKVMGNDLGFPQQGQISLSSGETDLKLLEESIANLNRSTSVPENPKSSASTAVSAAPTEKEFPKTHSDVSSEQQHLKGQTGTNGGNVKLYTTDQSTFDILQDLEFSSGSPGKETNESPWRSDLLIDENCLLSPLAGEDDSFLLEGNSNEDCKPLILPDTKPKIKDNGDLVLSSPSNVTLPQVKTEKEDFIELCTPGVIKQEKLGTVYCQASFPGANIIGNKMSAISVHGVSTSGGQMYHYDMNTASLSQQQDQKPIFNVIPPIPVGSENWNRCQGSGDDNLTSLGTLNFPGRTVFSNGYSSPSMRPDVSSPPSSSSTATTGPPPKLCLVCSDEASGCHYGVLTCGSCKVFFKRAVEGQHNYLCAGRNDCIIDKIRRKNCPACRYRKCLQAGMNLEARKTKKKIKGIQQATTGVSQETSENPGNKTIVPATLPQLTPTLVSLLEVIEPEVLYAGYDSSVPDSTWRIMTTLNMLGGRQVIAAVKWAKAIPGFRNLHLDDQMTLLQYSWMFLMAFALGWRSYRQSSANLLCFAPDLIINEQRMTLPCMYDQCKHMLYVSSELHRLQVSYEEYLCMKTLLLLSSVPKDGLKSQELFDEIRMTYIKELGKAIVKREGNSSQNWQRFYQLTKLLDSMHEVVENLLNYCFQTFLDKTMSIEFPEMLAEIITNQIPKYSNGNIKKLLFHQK

[5] = target: Glucocorticoid receptor (Homo sapiens) (UniProt P04150); experiment: GR-EFC Redistribution (AID 451; calls by dose curve; further: potency means the concentration at half of the fitted maximal effect); conditions: CHO-K1 GR-EFC translocation, beta-gal luminescence, 2 h
How it was run: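 Translocation of GR-ED fusion to nuclear EA restores b-gal, read by luminescence after 1 h room-temperature detection. Engineered CHO-K1 biosensor cells, 1,000/well, exposed 2 h at 37 C to titrations up to 46 uM final.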

[6] = target: 3',5'-cyclic-AMP phosphodiesterase 4B (Homo sapiens) (UniProt Q07343); experiment: qHTS Assay for Inhibitors of PDE-IV (AID 607; active means well fitted activation curve with a large enough effect in the main read-out, with a control signal flat, not every such curve was filed as active; further: % of control where 0% means no effect)
Chain of 3',5'-cyclic-AMP phosphodiesterase 4B (Homo sapiens) (Q07343 whole entry, looked up): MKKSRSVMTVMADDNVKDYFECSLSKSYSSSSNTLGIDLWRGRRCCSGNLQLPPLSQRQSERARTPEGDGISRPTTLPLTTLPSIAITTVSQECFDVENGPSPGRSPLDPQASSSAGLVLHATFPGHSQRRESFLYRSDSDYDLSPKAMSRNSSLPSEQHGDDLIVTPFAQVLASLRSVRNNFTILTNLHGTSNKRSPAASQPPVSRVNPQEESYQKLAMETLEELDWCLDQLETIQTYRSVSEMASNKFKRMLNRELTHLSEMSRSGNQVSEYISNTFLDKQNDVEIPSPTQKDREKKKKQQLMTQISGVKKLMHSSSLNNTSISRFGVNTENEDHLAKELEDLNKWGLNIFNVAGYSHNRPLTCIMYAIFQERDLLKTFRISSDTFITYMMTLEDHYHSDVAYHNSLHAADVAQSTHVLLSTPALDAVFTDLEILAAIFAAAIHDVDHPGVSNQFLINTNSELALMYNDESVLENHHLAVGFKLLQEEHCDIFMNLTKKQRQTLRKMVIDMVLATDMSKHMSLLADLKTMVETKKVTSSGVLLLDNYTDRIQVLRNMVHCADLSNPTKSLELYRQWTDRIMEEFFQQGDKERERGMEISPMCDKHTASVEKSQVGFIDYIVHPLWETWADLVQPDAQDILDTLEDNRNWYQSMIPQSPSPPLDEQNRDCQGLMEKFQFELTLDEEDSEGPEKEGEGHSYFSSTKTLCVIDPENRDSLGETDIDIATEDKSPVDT
How it was run: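 The readout is membrane depolarisation from a cAMP-sensing CNG channel, detected with a potential dye at ex 535/em 590. Cells were HEK293-derived (endogenous PDE-IV) at 1000 cells/well, titrated up to 22.9 uM final.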

[7] = target: Cytochrome P450 3A4 (Homo sapiens) (UniProt P08684); experiment: qHTS Assay for Activators of Cytochrome P450 3A4 (AID 885); further: nearly all actives have a fitted effect of over 65% in size
Chain of Cytochrome P450 3A4 (Homo sapiens) (P08684 whole entry, looked up): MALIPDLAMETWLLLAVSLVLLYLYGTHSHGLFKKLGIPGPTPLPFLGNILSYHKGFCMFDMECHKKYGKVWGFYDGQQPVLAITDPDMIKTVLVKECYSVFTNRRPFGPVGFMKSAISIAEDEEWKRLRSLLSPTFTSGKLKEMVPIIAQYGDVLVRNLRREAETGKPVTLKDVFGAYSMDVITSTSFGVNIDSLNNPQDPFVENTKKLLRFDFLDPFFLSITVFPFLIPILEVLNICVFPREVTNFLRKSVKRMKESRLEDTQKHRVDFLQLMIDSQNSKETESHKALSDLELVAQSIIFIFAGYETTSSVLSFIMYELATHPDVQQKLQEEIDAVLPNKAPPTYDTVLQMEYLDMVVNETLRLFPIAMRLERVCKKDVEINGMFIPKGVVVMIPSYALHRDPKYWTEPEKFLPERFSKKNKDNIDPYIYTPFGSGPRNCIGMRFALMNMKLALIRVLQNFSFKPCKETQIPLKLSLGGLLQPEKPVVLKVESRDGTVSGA
How it was run: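 Steps: enzyme/substrate mix dispensed; compound added, 10 min RT; NADPH regeneration solution added, 60 min RT; luciferin detection buffer stops reaction; 20 min later luminescence measured.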

[8] = target: Muscarinic acetylcholine receptor M1 (Rattus norvegicus) (UniProt P08482); experiment: qHTS Assay for Antagonists of Acetylcholine Muscarinic M1 Receptor: Measurement of IP-One Response (AID 944); further: nearly all actives have a fitted effect of over 75% in size; further: potency means the concentration at half of the fitted maximal effect
Chain of Muscarinic acetylcholine receptor M1 (Rattus norvegicus) (P08482 whole entry, looked up): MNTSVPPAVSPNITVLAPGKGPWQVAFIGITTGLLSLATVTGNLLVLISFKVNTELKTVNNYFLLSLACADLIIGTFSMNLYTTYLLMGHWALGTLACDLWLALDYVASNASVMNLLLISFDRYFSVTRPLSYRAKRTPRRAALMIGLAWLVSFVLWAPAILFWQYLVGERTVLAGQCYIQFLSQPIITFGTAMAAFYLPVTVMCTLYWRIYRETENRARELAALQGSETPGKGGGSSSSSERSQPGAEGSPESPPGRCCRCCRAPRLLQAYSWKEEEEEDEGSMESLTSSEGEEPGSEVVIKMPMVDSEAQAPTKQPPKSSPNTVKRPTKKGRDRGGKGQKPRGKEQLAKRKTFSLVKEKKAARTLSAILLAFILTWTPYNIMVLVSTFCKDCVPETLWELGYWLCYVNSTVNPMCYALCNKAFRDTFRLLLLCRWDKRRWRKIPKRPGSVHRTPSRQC
How it was run: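 M1-CHO (rat), 2000 cells/well, overnight recovery; cpd 10 min; carbachol EC80 (200 nM), 30 min, HEPES buffer + 50 mM LiCl pH 7.4; IP-One HTRF, Ex 337, Em 620/665 nm.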

[9] = target: Pyruvate kinase PKM (Homo sapiens) (UniProt P14618); experiment: qHTS Assay for Activators of Human Muscle Pyruvate Kinase (AID 954; active means well fitted curve in the direction sought with a large enough effect, not every such curve was filed as active;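 further: 0% = uninhibited enzyme and -100% = no enzyme or full thiadiazolimine inhibition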)
Chain of Pyruvate kinase PKM (Homo sapiens) (P14618 whole entry, looked up): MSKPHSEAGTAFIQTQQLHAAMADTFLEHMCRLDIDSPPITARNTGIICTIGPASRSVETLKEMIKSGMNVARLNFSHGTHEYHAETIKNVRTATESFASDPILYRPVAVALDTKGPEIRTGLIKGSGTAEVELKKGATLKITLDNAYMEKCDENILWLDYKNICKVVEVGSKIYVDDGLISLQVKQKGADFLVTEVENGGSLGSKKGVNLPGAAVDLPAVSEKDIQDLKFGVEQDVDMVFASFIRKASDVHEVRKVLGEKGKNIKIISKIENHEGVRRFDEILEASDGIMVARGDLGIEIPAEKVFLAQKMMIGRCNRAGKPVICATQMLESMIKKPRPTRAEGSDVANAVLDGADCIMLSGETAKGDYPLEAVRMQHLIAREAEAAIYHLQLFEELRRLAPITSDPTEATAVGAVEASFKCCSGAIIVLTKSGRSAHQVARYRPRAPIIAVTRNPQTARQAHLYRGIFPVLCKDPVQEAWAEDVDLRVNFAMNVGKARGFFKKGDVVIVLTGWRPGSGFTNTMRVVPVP
How it was run: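 Reaction: 0.1 nM purified PKM2 with 0.5 mM phosphoenolpyruvate and 0.1 mM ADP, room temperature, 1 h. Readout: luciferase-based ATP luminescence after stop reagent. Activators judged against a 0.3 nM enzyme column.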

[10] = target: Alpha-galactosidase (Coffea arabica) (UniProt Q42656); experiment: Counterscreen for Glucocerebrosidase Inhibitors: qHTS Assay for Coffee Bean alpha-Galactosidase at pH 4.5 (AID 957);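 further: plate controls were enzyme alone for no effect and no enzyme for full effect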
Chain of Alpha-galactosidase (Coffea arabica) (Q42656 whole entry, looked up): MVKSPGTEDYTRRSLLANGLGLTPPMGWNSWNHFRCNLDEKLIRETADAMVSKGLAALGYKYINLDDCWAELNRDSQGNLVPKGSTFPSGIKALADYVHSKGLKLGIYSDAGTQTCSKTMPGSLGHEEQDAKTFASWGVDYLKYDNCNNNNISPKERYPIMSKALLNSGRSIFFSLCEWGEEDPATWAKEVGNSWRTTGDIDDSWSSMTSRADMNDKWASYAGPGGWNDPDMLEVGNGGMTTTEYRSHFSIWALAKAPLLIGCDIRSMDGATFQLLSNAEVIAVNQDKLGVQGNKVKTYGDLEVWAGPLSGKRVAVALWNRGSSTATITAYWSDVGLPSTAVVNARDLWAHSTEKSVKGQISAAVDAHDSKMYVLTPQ
How it was run: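 Coffee bean alpha-galactosidase 2 nM, substrate 4-MU-alpha-Gal 80 uM, pH 4.5 citrate/Tween-20, 20 min RT. Cpd titration 0.7 nM–77 uM. Stop pH 10, fluorescence 365/440 nm; Hill-equation AC50.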

[11] = target: Alpha-galactosidase A (Homo sapiens) (UniProt P06280); experiment: Counterscreen for Glucocerebrosidase Inhibitors: qHTS Assay for Human alpha-Galactosidase at pH 4.5 (AID 992); further: 0% is about no effect
Chain of Alpha-galactosidase A (Homo sapiens) (P06280 whole entry, looked up): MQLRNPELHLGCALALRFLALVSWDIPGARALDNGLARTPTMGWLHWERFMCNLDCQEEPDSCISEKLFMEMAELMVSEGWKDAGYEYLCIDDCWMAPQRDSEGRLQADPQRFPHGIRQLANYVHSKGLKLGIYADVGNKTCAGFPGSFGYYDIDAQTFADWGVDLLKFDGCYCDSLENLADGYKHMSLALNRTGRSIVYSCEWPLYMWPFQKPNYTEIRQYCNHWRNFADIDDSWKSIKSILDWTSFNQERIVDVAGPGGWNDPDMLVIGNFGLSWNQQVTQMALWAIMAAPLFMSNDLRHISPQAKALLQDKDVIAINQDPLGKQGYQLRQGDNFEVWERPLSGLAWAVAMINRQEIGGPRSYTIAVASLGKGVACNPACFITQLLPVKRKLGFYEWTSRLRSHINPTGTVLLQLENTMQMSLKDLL
How it was run: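 Concentration-response curves (0.7 nM to 77 uM final) were modeled with the Hill equation to give AC50. Reactions: 2 nM enzyme, 80 uM fluorogenic alpha-galactoside, pH 4.5 citric acid buffer, 20 min, room temperature.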

[12] = target: alpha-glucosidase (Oryza sativa, rice) (UniProt Q653V4); experiment: Counterscreen for Glucocerebrosidase Inhibitors: qHTS Assay for Rice alpha-Glucosidase at pH 5.0 (AID 997);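 further: 0% = full activity with enzyme and -100% = basal without enzyme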
How it was run: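 Rice alpha-glucosidase (4 nM final) with 400 uM 4-methylumbelliferyl-alpha-D-glucopyranoside in citrate buffer pH 5.0, 20 min at room temperature, stopped at pH 10; fluorescence 365/440 nm, compounds 0.7 nM–77 uM, AC50 from Hill fits.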

[13] = target: Alpha-galactosidase (Coffea arabica) (UniProt Q42656); experiment: Counterscreen for Glucocerebrosidase Inhibitors: qHTS Assay for Coffee Bean alpha-Galactosidase at pH 5.9 (AID 998);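 further: plate controls were uninhibited enzyme for no effect and no-enzyme basal signal for full effect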
How it was run: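 Compounds were titrated from 0.7 nM to 77 uM against green coffee bean alpha-galactosidase (2 nM) using 80 uM fluorogenic 4-methylumbelliferyl substrate. After 20 min at room temperature, reactions were stopped at pH 10 and read by fluorescence.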

[14] = NFAT Signaling Pathway (AID 444; active means well fitted curve in either direction with a large enough effect, not every such curve was filed as active;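 further: carbachol stimulus at about its EC50 of 1 µM final; on the % scale 0 is the no-effect control and ±100 the full control effect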); conditions: Jurkat NFAT-bla M1, carbachol, beta-lactamase ratio, 5 h; at 17.2 µM (top of the series) unless noted
How it was run: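 Read-out: CCF4 FRET ratio (460 nm/530 nm) after 1 h RT dye loading, used for %activity and AC50 from titration series. Cells: Jurkat NFAT-β-lactamase/M1 line, treated with compound plus 1 uM carbachol for 5 h, 37 °C.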

[15] = target: Guanine nucleotide-binding protein G(i) subunit alpha-1 (Homo sapiens) (UniProt P63096); experiment: qHTS Assay for Inhibitors of RGS12 GoLoco Motif Activity (Green Fluorophore) (AID 879); further: potency means the concentration at half of the fitted maximal effect
Chain of Guanine nucleotide-binding protein G(i) subunit alpha-1 (Homo sapiens) (P63096 whole entry, looked up): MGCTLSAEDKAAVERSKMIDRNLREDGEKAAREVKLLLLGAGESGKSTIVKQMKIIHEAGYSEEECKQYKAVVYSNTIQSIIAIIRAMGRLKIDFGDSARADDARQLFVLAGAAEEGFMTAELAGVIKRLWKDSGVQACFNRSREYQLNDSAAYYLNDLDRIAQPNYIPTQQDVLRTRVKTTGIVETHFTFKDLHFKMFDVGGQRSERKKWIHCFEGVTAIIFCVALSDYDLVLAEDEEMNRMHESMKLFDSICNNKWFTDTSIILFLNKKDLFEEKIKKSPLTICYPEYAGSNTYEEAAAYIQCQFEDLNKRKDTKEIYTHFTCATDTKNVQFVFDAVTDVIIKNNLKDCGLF
How it was run: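 Fluorescence polarization assay: 50 nM Gαi1 with 10 nM FITC-labeled RGS12 GoLoco peptide in 10 mM Tris pH 7.5, 150 mM NaCl, 0.1 mM GDP, 0.05% NP40, 10 min at room temperature with compound.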

[16] = qHTS Assay for Identification of Small Molecule Antagonists for NFkB Signaling Pathway (AID 895; active means well fitted inhibition curve with a large enough effect in the signal ratio, with a control signal flat, not every such curve was filed as active; the % refers to the signal ratio; further: on the % scale 0 is the no-effect control and ±100 the full control effect)
How it was run: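 Beta-lactamase reporter read-out (460 and 530 nm emission ratio, 405 nm excitation, 2 hrs substrate loading RT) after 5 hr stimulation with 10 pM TNF alpha in compound-treated NFkB-bla ME-180 cells in low-serum medium.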

[17] = qHTS Assay for Identification of Small Molecule Agonists for Thrombopoietin (TPO) Signaling Pathway (AID 917); further: on the % scale 0 is the no-effect control and ±100 the full control effect
How it was run: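 Murine Ba/F3 cells stably expressing human TPO receptor and a Glycoprotein IIb promoter–luciferase reporter were IL-3-starved overnight, then treated with compounds plus TPO (26 pM final, its EC50) for 24 hrs at 37 C; luminescence was read.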

[18] = target: Muscarinic acetylcholine receptor M1 (Rattus norvegicus) (UniProt P08482); experiment: qHTS Assay for Antagonists of Acetylcholine Muscarinic M1 Receptor: Kinetic Measurement of Intracellular Calcium Response (AID 943); further: nearly all actives have a fitted effect of over 75% in size; further: potency means the concentration at half of the fitted maximal effect;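 on activity change, negative = inhibition: Fluo-4 calcium signal as peak divided by basal fluorescence over 4 min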
How it was run: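 Rat M1-CHO cells, 2000/well, overnight → Fluo-4 no-wash dye with probenecid, 1 h 37C → compound 10 min, room temp → basal read 6 s → carbachol EC80 (100 nM) → 4 min kinetic read; peak/basal.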

[19] = target: Mitogen-activated protein kinase 10 (Mus musculus) (UniProt Q61831); experiment: JNK3 AlphaScreen Assay (AID 530; active means well fitted curve in either direction with a large enough effect, not every such curve was filed as active)
How it was run: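 Compound titrations were preincubated 15 minutes at room temperature with substrate, antibody and pre-activated JNK3-containing HepG2 lysate. Reactions were started with 10 uM ATP and stopped with EDTA-containing bead buffer for AlphaScreen detection.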

[20] = target: Pyruvate kinase PKM (Homo sapiens) (UniProt P14618); experiment: qHTS Assay for Inhibitors of Human Muscle Pyruvate Kinase (AID 958)
How it was run: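 ATP production by PKM2 detected via luciferase luminescence after 1 h room-temperature reaction (0.1 nM enzyme, PEP at Km 0.5 mM, ADP 0.1 mM, pH 7.2 imidazole buffer). Inhibition scaled to no-enzyme control; activation referenced to 0.3 nM enzyme wells.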

[21] = target: Pyruvate kinase (Leishmania mexicana) (UniProt Q27686); experiment: qHTS Validation Assay for Activators of Leishmania Mexicana Pyruvate Kinase (AID 959)
How it was run: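 Eight-point qHTS titrations in triplicate, data normalized to DMSO neutral control. Reaction: 0.2 nM LmPYK E451W mutant, 0.5 mM PEP, 0.1 mM ADP, 7 mM MgCl2, pH 7.2, one hour at room temperature; luminescent ATP detection.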

CCCN1CCc2cccc3c2[C@@H]1Cc1ccc(O)c(O)c1-3
active: Potency [2] 3.98 µM
inactive: activity change, negative = inhibition [1] 6.42% [at 38 µM] | outcome [3] | Potency [4] > 46 µM | Potency [5] > 46 µM | outcome [6] | Potency [7] | Potency [8] | outcome [9] | outcome [10] | outcome [11] | outcome [12] | outcome [13]

COC(=O)C(c1ccccc1)N1CCCCCC1 (stereo not drawn)
inactive: activity change, negative = inhibition [1] 17.9% | activity change, negative = inhibition [14] -19.7% | outcome [3] | Potency [4] > 20.6 µM

CCN1C[C@]2(C)CC[C@@H](O)[C@]34[C@@H]5CC6[C@@H](OC)C[C@@](O)([C@H]5[C@@H]6O)[C@@H](C[C@@H]23)[C@H]14
inactive: activity change, negative = inhibition [1] 5.54% [at 38 µM] | Potency [2] | activity change, negative = inhibition [14] 6.29% [at 38 µM] | outcome [3] | Potency [4] > 46 µM | Potency [5] > 46 µM | outcome [6] | Potency [15] | Potency [16] | outcome [17] | Potency [18] | Potency [8] | outcome [9] | outcome [10] | outcome [11] | outcome [12]

NC(N)=Nc1ccc2[nH]c3c(c2c1)C[C@]1(O)[C@@H]2Cc4ccc(O)c5c4[C@]1(CCN2CC1CC1)[C@H]3O5
inactive: activity change, negative = inhibition [1] -18.3% [at 38 µM] | Potency [2] | outcome [3] | Potency [4] > 46 µM | outcome [19] | outcome [6] | Potency [7] | outcome [9] | outcome [10] | outcome [21] | outcome [11] | outcome [12] | outcome [13]
active: Potency [15] 25.1 µM | Potency [18] 3.55 µM | Potency [8] 7.94 µM | Potency [20] 10 µM

COc1cc2[nH]c(=O)n(-c3cccc(Cl)c3)c(=O)c2cc1OC
inactive: activity change, negative = inhibition [1] 9.62% | activity change, negative = inhibition [14] 13.7% | outcome [3] | Potency [4] > 20.6 µM

CN(C)CCc1nn[nH]n1
inactive: activity change, negative = inhibition [1] 1.85% | activity change, negative = inhibition [14] -0.26% | outcome [3] | Potency [4] > 20.6 µM

NCC[Se][Se]CCN
active: Potency [2] 3.16 µM
inactive: activity change, negative = inhibition [1] 19.7% [at 7.69 µM] | outcome [3] | Potency [4] > 46 µM | activity change, negative = inhibition [19] -20.9% [at 11.4 µM] | outcome [6]

COc1ccccc1-n1c(O)c(C=NCCCn2ccnc2)c(=O)[nH]c1=O
inactive: activity change, negative = inhibition [1] 6.21% | activity change, negative = inhibition [14] 10.5% | outcome [3] | Potency [4] > 20.6 µM
